We go through 25 molecules from PubChem BioAssay.

A number with no mark means an inactive call. The source made the active and inactive calls.

The nature of the assay: growth effects on S. cerevisiae YJM789 – YJM789 clinical isolate, OD600, 24 h, basal, primary screen (AID 1089).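 Further: growth of clinical yeast isolate S. cerevisiae YJM 789 seeded 1000 cells per well; test concentration not given here.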 The note with it: higher = more signal, called active from +8 up or from −8 down.
`CCOC(=O)C=Cc1cc(F)ccc1O`: the z-score was -26.6 (active). With `[N-]=[N+]=Nc1ccccc1[C@@H]1OC(c2ccc(OCCCO)cc2)=N[C@]1(Cc1ccccc1)C(=O)NCc1ccccc1` the figure was -1.79. With `Cc1ccccc1C(O)C1C=CC2C(=O)NC(=O)C2N1Nc1ccc(Cl)cc1Cl` (stereo not given), the z-score is -2.09. On to `COc1ccc([Si](C)(C)[C@H]2[C@H](CCO)O[C@@]3(C(=O)N(Cc4ccccc4)c4ccc(N5CCOC5=O)cc43)[C@@H]2C)cc1`, for which the z-score was 0.948. With `COCC1C2CC[C@H]3C(OCc4ccc(OC)cc4)OC[C@]4(C)[C@H]3C2=C(CN4C(=O)OC(C)(C)C)[C@H](C)C1COC` (stereo not given in full) the figure was -1.23. The result for `COCCOC(=O)N1C(=O)[C@@]2(c3cc(C#CC4(O)CCCCCC4)ccc31)[C@H](C(=O)N1CCN(c3ncccn3)CC1)[C@H]1C(=O)O[C@H](c3ccccc3)[C@H](c3ccccc3)N1[C@@H]2c1ccccc1OCCO` reads 2.56. With `COc1ccc(C(=O)Nc2cccc(CN3C(=O)[C@@]4(O[C@@H](CC(=O)N(CCO)Cc5ccccc5)[C@H]([Si](C)(C)c5ccc(OC)cc5)[C@H]4C)c4ccccc43)c2)cc1` the figure was -1.42; with `COCCOC(=O)N1C(=O)[C@@]2(c3cc(C#CCNC(N)=O)ccc31)[C@H](c1ccc(O)cc1)N1[C@H](c3ccccc3)[C@H](c3ccccc3)OC(=O)[C@H]1[C@@H]2C(N)=O`, 0.878; with `O=C1C2C=CC(C(O)c3cccc(O)c3)N(Nc3ccccc3)C2C(=O)N1c1ccccc1` (stereo not given), 0.629. With `COc1ccc([Si](C)(C)[C@@H]2[C@@H](CC(=O)N3Cc4ccccc4C[C@H]3CO)O[C@]3(C(=O)N(c4ccccc4)c4ccccc43)[C@H]2C)cc1`, the z-score is 1.18.

On to `COc1ccc(C(O)C2C=CC3C(=O)N(c4ccccc4)C(=O)C3N2Nc2ccccc2F)cc1` (stereo not given), for which the z-score was -0.228.

Consider `COCCOC(=O)N1C(=O)[C@@]2(c3cc(C#CCC(C(=O)OC)C(=O)OC)ccc31)[C@H](c1ccc(O)cc1)N1[C@H](c3ccccc3)[C@H](c3ccccc3)OC(=O)[C@H]1[C@@H]2C(=O)NC[C@H](O)c1ccccc1`, for which the z-score was 0.326.

As for `COCC(=C=CC[C@H](O)c1cccc(OCCO)c1)C[C@H](O)COCc1ccccc1`, the z-score is -0.244. With `C=C(C)[C@@H]1CC=C(C(O)C2C=CC3C(=O)N(c4ccccc4)C(=O)C3N2Nc2ccc(C#N)cc2)CC1` (stereo not given in full), the z-score is 0.188. Take `COc1ccc(NC(=O)O[C@H]2[C@@H]3OC(=O)[C@H](Cc4cccc(Br)c4)C/C=C/C[C@@H](Cc4cccc(Br)c4)C(=O)O[C@H]3[C@@H](OC)O[C@@H]2CO)cc1`: the z-score was 0.337. For `C=C(/C(=C/C[C@H](OC(=O)c1ccncc1)c1cccc(OCCO)c1)c1cnc2ccccc2c1)C(C)C`, the z-score is -25.3 (active).

In the case of `CS(=O)(=O)CCOC(=O)C1=CC(CCCO)=CC(C2CC2)N(Cc2cccc(OC(F)(F)F)c2)C=C1C(=O)OCCS(C)(=O)=O` (stereo not given), the z-score was -0.725. For `NC(=O)[C@H]1[C@@H]2C(=O)O[C@@H](c3ccccc3)[C@@H](c3ccccc3)N2[C@@H](c2ccc(O)cc2)[C@]12C(=O)Nc1ccc(C#CC3=CCCCC3)cc12`, the z-score is 1.42. For `[N-]=[N+]=NCc1ccccc1[C@@H]1OC(c2ccc(OCCCO)cc2)=N[C@]1(Cc1ccccc1)C(=O)NCCN1CCOCC1`, the z-score was 0.469. Regarding `COc1cc(C(O)C2C=CC3C(=O)N(Cc4ccccc4)C(=O)C3N2n2cnnc2)cc(OC)c1OC` (stereo not given), the z-score was -1.3.

Consider `C=CCN1C(=O)[C@@]2(O[C@@H](CCO)[C@H]([Si](C)(C)c3ccc(OC)cc3)[C@H]2C)c2cc(N3CCOC3=O)ccc21`, for which the z-score was 1.53. With `CC(C)[C@H]1NC(=O)[C@@]23C(=O)N[C@@H](Cc4ccccc4)C2[C@H](C)[C@@]2(C)O[C@H]2C3/C=C/C/C=C\CNC(=O)[C@H](Cc2ccccc2)NC1=O` (stereo not given in full), the z-score was -0.155. In the case of `O=C1C2C=CC(C(O)c3ccco3)N(Nc3ccccc3)C2C(=O)N1c1ccccc1` (stereo not given), the z-score is 0.928. For the molecule `CC(C)C[C@@H]1NC(=O)[C@@]23C(=O)N[C@@H](Cc4ccccc4)C2[C@H](C)[C@@]2(C)O[C@H]2C3/C=C/C/C=C\CNC(=O)[C@@H](C)NC1=O` (stereo not given in full), the z-score is -0.939. `CCN(CC)c1ccc(N2CC=CC34O[C@@H]5/C=C\CCC(C)OC(=O)C5[C@H]3C(=O)N(C(C)CO)[C@@H]4C2=O)cc1` (stereo not given in full): the z-score is 0.217.
